Several values for one entry are separate records, joined by “and”; a condition that tells them apart may be missing. Equal values may be shown once. Inconclusive results are not listed. A call without a number means that no potency is given here. A structure can be active in one record and inactive in another. Activity calls are given as the source filed them. Calls come from the whole dose curve; as a rule, active = well fitted curve in the direction sought with a large enough effect in the repeat runs; inconclusive = weak or mixed curves; inactive = no such curve, though single readings can be large; an effect the other way counts as inactive or inconclusive.
How the values were obtained:
[1] = A CellTox Green Cytotoxicity Assay to monitor cytotoxicity in HEK293 cells - 32 hour (AID 1224881); note: nearly all actives have a fitted effect of over 40% in size
Procedure, shortened: (§1)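 Cells (HEK293, 600/well) and dye reagent are dispensed together. After 5 h at 37 C, 23 nL compound is pinned in. Plates stay at 37 C for 40 h with fluorescence read at 0h, 8h, 16h, 24h, 32h and 40h.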

[2] = A CellTox Green Cytotoxicity Assay to monitor cytotoxicity in HepG2 cells - 0 hour (AID 1224882); note: nearly all actives have a fitted effect of over 35% in size
Procedure, shortened: (§2)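 Cells and non-lytic dye reagent are dispensed together (600 HepG2 cells/well) and incubated 5 h before DMSO compound transfer. Kinetic fluorescence is then recorded in the same wells during 40 h at 37 C.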

[3] = A CellTox Green Cytotoxicity Assay to monitor cytotoxicity in HepG2 cells - 32 hour (AID 1224883); note: nearly all actives have a fitted effect of over 50% in size
Procedure, shortened: as §2

[4] = A CellTox Green Cytotoxicity Assay to monitor cytotoxicity in HEK293 cells - 8 hour (AID 1224884); note: nearly all actives have a fitted effect of over 35% in size
Procedure, shortened: as §1

[5] = qHTS RealTime-Glo MT Cell Viability Assay in HepG2 cells - 16 hour (AID 1224885); note: nearly all actives have a fitted effect of over 50% in size
Procedure, shortened: (§3)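 HepG2 cells were seeded at 600 cells/well together with NanoLuc luciferase and a cell-permeant prosubstrate, preincubated 5 h at 37 C/5% CO2, then pin-dosed with compounds in DMSO. Nonlytic luminescence from viable cells was read at each time point.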

[6] = qHTS RealTime-Glo MT Cell Viability Assay in HEK293 cells - 24 hour (AID 1224886); note: nearly all actives have a fitted effect of over 50% in size
Procedure, shortened: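 HEK293 cells were seeded at 600 cells/well together with NanoLuc luciferase and cell-permeant prosubstrate, preincubated 5 h at 37 C/5% CO2, then given compound in DMSO by pintool. Luminescence from viable-cell prosubstrate reduction was read repeatedly over 40 h.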

[7] = qHTS RealTime-Glo MT Cell Viability Assay in HEK293 cells - 8 hour (AID 1224887); note: nearly all actives have a fitted effect of over 50% in size
Procedure, shortened: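 Real-time viability in HEK293: signal arises when living cells convert a prosubstrate for NanoLuc in the medium, so luminescence tracks viable cell number. Compound (23 nL, DMSO) added 5 h post-seeding; kinetic reads at 0–40 h, 37 C.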

[8] = A CellTox Green Cytotoxicity Assay to monitor cytotoxicity in HEK293 cells - 16 hour (AID 1224888); note: nearly all actives have a fitted effect of over 35% in size
Procedure, shortened: as §1

[9] = qHTS RealTime-Glo MT Cell Viability Assay in HepG2 cells - 0 hour (AID 1224889); note: nearly all actives have a fitted effect of over 50% in size
Procedure, shortened: as §3

[10] = A CellTox Green Cytotoxicity Assay to monitor cytotoxicity in HepG2 cells - 8 hour (AID 1224890); note: nearly all actives have a fitted effect of over 45% in size
Procedure, shortened: as §2
Potency is the fitted concentration of half-maximal effect.

| SMILES | Potency [1] | Potency [2] | Potency [3] | Potency [4] | Potency [5] | Potency [6] | Potency [7] | Potency [8] | Potency [9] | Potency [10] |
| --- | --- | --- | --- | --- | --- | --- | --- | --- | --- | --- |
| c1ccc(NNc2ccccc2)cc1 | 24.5 µM (active) | inactive | inactive | inactive | inactive | inactive | inactive | inactive | inactive and 43.6 µM (active) | inactive |
| Cc1cccc(N)c1N | inactive | inactive | inactive | inactive | inactive | inactive | inactive | inactive | inactive | inactive |
| O=C(CCl)c1ccccc1 | inactive and 54.9 µM (active) | inactive | inactive | inactive | inactive | inactive and 49 µM (active) | inactive | inactive | inactive | inactive |
| CCN(N=O)C(N)=O | inactive | inactive | inactive | inactive | inactive |  |  | inactive | inactive | inactive |
| C=C(C)C(=O)OCC1CO1 (stereo unspecified) | inactive | inactive | inactive | inactive | inactive |  | inactive | inactive | inactive | inactive |
| NC(=S)Nc1ccccc1 | 49.8 µM (active) and inactive | 49.8 µM (active) and inactive | 49.8 µM (active) and inactive | 49.8 µM (active) and inactive | inactive |  | inactive |  | inactive | 55.9 µM (active) and inactive |
| O=[N+]([O-])c1ccc(O)c([N+](=O)[O-])c1 |  | inactive | inactive | inactive | inactive | inactive | inactive | inactive | inactive | inactive |
| Oc1cc(Cl)c(Cl)cc1Cl | inactive | inactive | inactive | inactive | inactive |  |  | inactive | inactive | inactive |
| C#CCOS(=O)OC1CCCCC1Oc1ccc(C(C)(C)C)cc1 (stereo unspecified) | inactive | inactive | inactive | inactive |  | 15.5 µM (active) and 19.5 µM (active) | 17.4 µM (active) | inactive | inactive | inactive |
| CCC(C)(c1ccc(O)cc1)c1ccc(O)cc1 | inactive | inactive | inactive | inactive | inactive |  |  | inactive | inactive | inactive |
| O=[N+]([O-])c1cccc2ccccc12 | inactive | inactive | inactive | inactive | inactive |  |  | inactive | inactive | inactive |
| Cc1c(COC(=O)[C@@H]2[C@H](/C=C(\Cl)C(F)(F)F)C2(C)C)cccc1-c1ccccc1 | inactive | inactive | inactive | inactive | inactive |  |  | inactive | inactive | inactive |
| Clc1nc(Cl)nc(Cl)n1 | inactive | inactive | inactive | inactive | inactive |  | inactive | inactive | inactive | inactive |
| Nc1ccc(Cl)cc1N | 21.9 µM (active) | inactive and 19.5 µM (active) | inactive and 23.2 µM (active) | 24.5 µM (active) | inactive |  | 40.4 µM (active) | 24.5 µM (active) | inactive | inactive and 21.9 µM (active) |
| CN(C)C(=O)Nc1ccc(Cl)cc1 | inactive | inactive | inactive | inactive | inactive |  | inactive | inactive | inactive | inactive |
| C=C(C)[C@H]1Cc2c(ccc3c2O[C@@H]2COc4cc(OC)c(OC)cc4[C@@H]2C3=O)O1 | inactive | inactive | 27.9 µM (active) and 24.5 µM (active) | inactive | 31.3 µM (active) and 27.5 µM (active) |  |  | inactive | inactive | inactive |
| CCC(C)c1ccc(O)cc1 (stereo unspecified) | 43.6 µM (active) | inactive | 43.6 µM (active) |  | inactive |  | inactive |  | inactive | inactive |
| ClC1C(Cl)C(Cl)C(Cl)C(Cl)C1Cl (stereo unspecified) |  | inactive | inactive and 43.6 µM (active) | inactive and 43.6 µM (active) | inactive | inactive and 49 µM (active) | inactive and 49 µM (active) |  | inactive | inactive |
| Cc1cc(Cl)ccc1OCCCC(=O)O | inactive | inactive | inactive | inactive | inactive |  |  | inactive | inactive | inactive |
| CCCCCc1cc(O)cc(O)c1 | inactive | inactive |  | inactive | inactive and 43.6 µM (active) | 38.9 µM (active) | 24.5 µM (active) | inactive | inactive | inactive and 38.9 µM (active) |
| c1ccc(N=Nc2ccccc2)cc1 |  | inactive | inactive | inactive | inactive | inactive | inactive | inactive | inactive | inactive |

| SMILES | Potency [1] | Potency [2] | Potency [3] | Potency [4] | Potency [5] | Potency [6] | Potency [7] | Potency [8] | Potency [9] | Potency [10] |
| --- | --- | --- | --- | --- | --- | --- | --- | --- | --- | --- |
| C=CCc1ccc2c(c1)OCO2 | inactive | inactive | inactive | inactive | inactive |  | inactive | inactive | inactive | inactive |
| CC1(C)C(C=C(Cl)Cl)C1C(=O)OC(C#N)c1cccc(Oc2ccccc2)c1 (stereo unspecified) | inactive | inactive | inactive | inactive | inactive |  |  | inactive | inactive | inactive |
| O=C1C=CC(=O)C=C1 | inactive | inactive | inactive | inactive | inactive |  |  | inactive | inactive | inactive |
| CN(C)c1ccc(C(=O)c2ccc(N(C)C)cc2)cc1 | inactive | inactive | 12.2 µM (active) | inactive | inactive |  |  | inactive | inactive | inactive |
| NNC(N)=S | inactive | inactive | inactive | inactive | inactive |  | inactive | inactive | inactive | inactive |
| Cc1ccc(N)c(N)c1 | inactive | inactive | inactive | inactive | inactive |  |  | inactive | inactive | inactive |
| c1ccc(P(c2ccccc2)c2ccccc2)cc1 | inactive | inactive | inactive | inactive | inactive |  |  | inactive | inactive | inactive |
| S=C1NCCN1 | inactive | inactive | inactive | inactive | inactive |  | inactive | inactive | inactive | inactive |
| CC(C)N(C(=O)SCC(Cl)=C(Cl)Cl)C(C)C | inactive | inactive | inactive | inactive | inactive |  | inactive | inactive | inactive | inactive |
| CC(O)CCO (stereo unspecified) | inactive | inactive | inactive | inactive | inactive |  |  | inactive | inactive | inactive |
| CCC(C)(C)c1ccc(O)cc1 | 49.5 µM (active) and 43.6 µM (active) | inactive | 44.1 µM (active) and 38.9 µM (active) and 21.3 µM (active) | inactive | inactive |  |  |  | inactive | inactive and 43.6 µM (active) |
| CCOc1cc(Oc2ccc(C(F)(F)F)cc2Cl)ccc1[N+](=O)[O-] | inactive | inactive | inactive | inactive | inactive |  |  | inactive | inactive | inactive |
| c1nc[nH]n1 | inactive | inactive | inactive | inactive | inactive |  | inactive | inactive | inactive | inactive |
| N[C@@H](Cc1ccc(N(CCCl)CCCl)cc1)C(=O)O | inactive | inactive |  | inactive | inactive | inactive | inactive | inactive | inactive | inactive |
| O=C(NC(=O)c1c(F)cccc1F)Nc1ccc(Cl)cc1 | inactive | inactive | inactive | inactive | inactive |  |  | inactive | inactive | inactive |
| C=CCN(CC=C)C(=O)C(Cl)Cl | inactive | inactive | inactive | inactive | inactive |  |  | inactive | inactive | inactive |
| CC(C)(OOC(C)(C)c1ccccc1)c1ccccc1 | 24.2 µM (active) and 49 µM (active) | inactive | inactive | inactive | inactive |  |  | 43.6 µM (active) | inactive | inactive |
| N#CCCCl | inactive | inactive | inactive | inactive | inactive |  |  | inactive | inactive | inactive |
| CNC(=O)Oc1cccc2c1OC(C)(C)O2 | inactive | inactive | inactive | inactive | inactive |  |  | inactive | inactive | inactive |
| Oc1c(Cl)c(Cl)c(Cl)c(Cl)c1Cl | inactive | inactive | inactive | inactive | inactive |  |  | inactive | inactive | inactive |

Source: PubChem BioAssay (Tox21)
